GPR151 activ – activators of human GPR151, primary screen, cell-based, PathHunter beta-arrestin, luminescence; G-protein coupled receptor 151 (Homo sapiens), Q8TDV0; PathHunter beta-arrestin GPR151 cells; activation, % at 11.2 µM; 1% of 650,000 active; AID 1508602, 2020; in the data active = activation above about 4.9%;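 also: 0% = median of compound wells and 100% = cells with positive control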
TEAD-YAP block – TEAD-YAP interaction inhibition, primary screen, TEAD-YAP interaction inhibitor project, luminescence, HEK-TIYL cells | AID 1259422, 2018 | TEAD-Gal4/YAP UAS-luciferase luminescence | inhibition, % at 9.12 µM | 1.4% of 640,000 active; in the data active = inhibition above about 32%;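 also: 0% = median of test compound wells and 100% = reference inhibitor wells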
MITF primary – MITF inhibitors, primary screen, biochemical, AlphaScreen, human; Microphthalmia-associated transcription factor (Homo sapiens), O75030; AlphaScreen MITF homodimerization, bead proximity signal; inhibition, % at 2.6 µM; 0.91% of 650,000 active; AID 1259374, 2018; in the data active = inhibition above about 50%;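 also: 0% = vehicle wells with protein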
FBW7 act – FBW7 E3 ligase activators, primary screen, biochemical, AlphaScreen, human | normalized activity (activation), % at 26.1 µM | 0.13% of 650,000 active | AlphaScreen FBW7–phospho-cyclin E peptide binding, activator screen | F-box/WD repeat-containing protein 7 (Homo sapiens), Q969H0; in the data active = normalized activity above about 1.9%;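 also: purified mutant Fbw7 with reduced substrate affinity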
Target sequence (Q969H0 whole entry, looked up): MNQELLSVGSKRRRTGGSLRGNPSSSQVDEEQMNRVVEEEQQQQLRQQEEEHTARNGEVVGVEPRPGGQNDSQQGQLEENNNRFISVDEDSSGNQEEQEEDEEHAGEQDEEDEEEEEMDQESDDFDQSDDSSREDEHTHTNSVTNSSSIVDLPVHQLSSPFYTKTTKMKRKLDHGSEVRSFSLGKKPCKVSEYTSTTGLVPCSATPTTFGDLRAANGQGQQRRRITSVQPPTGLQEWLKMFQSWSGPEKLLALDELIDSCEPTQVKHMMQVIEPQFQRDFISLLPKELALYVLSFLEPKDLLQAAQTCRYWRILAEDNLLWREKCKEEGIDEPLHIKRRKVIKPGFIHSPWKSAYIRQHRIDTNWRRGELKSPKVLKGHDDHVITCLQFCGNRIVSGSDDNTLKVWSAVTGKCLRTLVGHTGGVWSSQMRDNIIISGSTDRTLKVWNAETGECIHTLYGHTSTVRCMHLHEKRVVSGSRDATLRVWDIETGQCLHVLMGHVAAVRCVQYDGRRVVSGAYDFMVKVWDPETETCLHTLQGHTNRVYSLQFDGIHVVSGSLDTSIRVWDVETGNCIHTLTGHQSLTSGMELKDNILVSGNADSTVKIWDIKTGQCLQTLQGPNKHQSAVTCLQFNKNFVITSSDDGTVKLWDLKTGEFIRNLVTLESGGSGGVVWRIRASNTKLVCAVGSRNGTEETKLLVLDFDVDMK
MITF confirm – MITF inhibitors, retest of hits, confirmation, biochemical, AlphaScreen, triplicate. inhibition, % at 2.6 µM. 16% of 4,700 active. shares compounds with MITF primary. AID 1259372, 2018. AlphaScreen MITF homodimerization, biotin/His-MITF beads;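 active = inhibition above a cutoff derived from the DMSO control wells, cut at about 28% in these data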;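 also: 0% = MITF dimer wells with DMSO only; inhibitors lower the bead chemiluminescence by keeping MITF from dimerizing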
AlphaScreen DR – AlphaScreen optical interference compounds, dose response, counter-screen, biochemical, HTS; shares compounds with MITF primary; AlphaScreen optical interference counterscreen, cell-free; IC50, µM; 6% of 480 active; call rule not given here
AlphaScreen intf2 – AlphaScreen optical interference compounds, counter-screen for MITF inhibitor project, biochemical, triplicate; shares compounds with MITF primary; LysRS AlphaScreen counterscreen, signal interference; inhibition, % at 2.6 µM; 7.6% of 4,700 active; AID 1259376, 2018;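 active = inhibition above a cutoff derived from the DMSO control wells, cut at about 30% in these data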
* hit, by the source's call; . = no result given; ! = not confirmed by another sample. An excerpt weighted towards active compounds, which were near 3.5% of everything screened.

SMILES | GPR151 activ | TEAD-YAP block | MITF primary | FBW7 act | MITF confirm | AlphaScreen intf2 | others
COc1ccc2sc(Nc3nnc(-c4ccccc4OC)o3)nc2c1 | 1 | -4 | -9 | 0 | . | .
CC1CCN(CC(=O)N(C)C2(c3ccccc3Cl)CCCCC2=O)CC1 (stereo unspecified) | 2 | -10 | 90* | 0 | -18 | 6
COc1ccc(/C=C\c2nc(O)c([N+](=O)[O-])c(=O)[nH]2)cc1O | -1 | 1 | -9 | 0 | . | .
COCCCNC(=O)CN(c1cc(Cl)ccc1C)S(C)(=O)=O | -1 | -6 | 7 | 0 | . | .
COCCn1c(=S)[nH]c2cc(C(=O)Nc3ccccn3)ccc2c1=O | -1 | -15 | 77* | 0 | -23 | -2
Cc1c(NC(=O)CCN2C(=O)C3C4CCC(C4)C3C2=O)ccc(Br)c1Cl (stereo unspecified) | -1 | -19 | 68* | 0 | 10 | -3
O=C(c1cccnc1)N1CCN(Cc2ccncc2)CC1 | -2 | 14 | 86* | 0 | 7 | 15
CC(C)NC(=O)C1CCN(Cc2ccc(Cl)c(Cl)c2)CC1 | 0 | -2 | 51* | 1 | -14 | 1
CCCCn1c(SCc2ccc([N+](=O)[O-])cc2)nc2ccsc2c1=O | 2 | 4 | 86* | 0 | -2 | 1
COc1ccccc1NC(=S)NCCCn1ccnc1 | 1 | 6 | 79* | 0 | -1 | 2
CCC(C)N1CCN(CC2CC=CCC2)CC1 (stereo unspecified) | 0 | -1 | 62* | 0 | 17 | 17
Cc1ccc(CNC(=O)CN2CCN(C)CC2)cc1 | 0 | 3 | 84* | 0 | 7 | 9
COCCCNCCOc1ccc(C)cc1Br | 2 | 0 | 16 | 0 | . | .
C=CC[C@@H]1/C=C(\C)C[C@H](C)C[C@H](OC)[C@H]2O[C@@](O)(C(=O)C(=O)N3CCCC[C@H]3C(=O)O[C@H](/C(C)=C/[C@@H]3CC[C@@H](O)[C@H](OC)C3)[C@H](C)[C@@H](O)CC1=O)[C@H](C)C[C@@H]2OC | 0 | 9 | 111*! | 0 | 122* | 100*
O=[N+]([O-])c1ccccc1OCCCn1cnc2ccccc21 | 1 | -72 | 60* | 0 | 11 | 13
CCN1CCN(CC(=O)c2ccc(Cl)s2)CC1 | -1 | 9 | 74* | 0 | 0 | 8
O=C(CSc1nnc(-c2ccc(Br)cc2)o1)N1CCCCCC1 | -1 | -10 | 12 | 0 | . | .
CC1CCCC(N2CCN(Cc3ccccc3F)CC2)C1 (stereo unspecified) | -1 | -4 | 63* | 0 | -7 | -3
CC(=O)Nc1ccc(N2CCN(C(=O)c3ccccc3)CC2)cc1 | 2 | 9 | 53* | 0 | -12 | -3
COc1cccc(/C=N\NC(=O)Cn2c(-c3nonc3N)nc3ccccc32)c1O | -1 | 29 | 12 | 0 | . | .
Cc1ccc(NS(=O)(=O)c2cc(C(=O)O)cc(C)c2C)cc1 | -1 | 6 | -11 | 0 | . | .
Nc1cccc(-c2nc(NCCCN3CCCC3=O)c3ncn(CCN4CCCC4=O)c3n2)c1 | 2 | 0 | 1 | 0 | . | .
CN(CCC#N)C(=O)COC(=O)c1c2c(nc3ccccc13)/C(=C/c1ccco1)CC2 | 1 | -25 | 73* | 0 | 80* | -4 | AlphaScreen DR=>6.9
Cc1ccc(NC(=O)Cc2nnc(NC(=O)Nc3ccccc3C)s2)cc1 | 0 | -2 | 10 | 0 | . | .
O=C(C1CCCN(Cc2cccc([N+](=O)[O-])c2)C1)N1CCc2ccccc2C1 (stereo unspecified) | 0 | 8 | 51* | 0 | 9 | 17
CCN1CCN(CCCCOc2ccccc2C=O)CC1 | -1 | 16 | 58* | 0 | 7 | 7
Cc1ccc2c(c1)c(C)cc(=O)n2CC(=O)O | 2 | -7 | -70 | 0 | . | .
COc1ccccc1-c1c(C)nn2c(NCc3cccs3)cc(C)nc12 | 1 | -5 | 54* | 0 | 1 | 14
COc1ccc(CN2CCCC(N3CCN(c4ccccc4OC)CC3)C2)cc1O (stereo unspecified) | 1 | -1 | -2 | 0 | . | .
O=C(Nc1cccc(OC(=O)c2cc(S(=O)(=O)N3CCCCC3)ccc2Cl)c1)c1ccco1 | 0 | -8 | -5 | 0 | . | .
